The full list was thinned out, with hits kept by preference.
Tgondii IFNg = T. gondii growth inhibition with IFN-gamma, primary screen, cell-based. AID 1259416, 2018. Toxoplasma gondii growth in IFN-gamma-treated host cells; stronger effect = lower value. 3.8% of 69,000 active. activity change, negative = inhibition, % (no concentration beside the values); in the data active = activity change below about -70%, passing the limit was not always enough;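 also: host cells are HeLa cells infected with Toxoplasma gondii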
Numbers without * were called inactive; ! = a repeat was not active.

SMILES | Tgondii IFNg
CC(=O)N1CCC(NCCSCc2ccccc2C)CC1 | -48.2
COc1ccc(C(=O)/C=C2/c3ccccc3CC(C)(C)N2C)cc1 | -63.1
Cc1ccc(-c2nc3c(s2)CN(S(=O)(=O)c2cccc(Cl)c2C)CC3)cc1 | -75.5*
Cc1ccc(NS(=O)(=O)N(C)C)cc1C | -6.8
O=S(=O)(O)c1ccc(-c2c3nc(c(-c4ccc(S(=O)(=O)O)cc4)c4ccc([nH]4)c(-c4ccc(S(=O)(=O)O)cc4)c4nc(c(-c5ccc(S(=O)(=O)O)cc5)c5ccc2[nH]5)C=C4)C=C3)cc1 | 12.4
Cc1nnc(NC(=O)NCC(c2ccccc2)c2ccccc2)s1 | -8.7
CCN1C(=O)[C@@H]2CN(C(C)=O)C[C@H]2C12CCN(C(=O)Nc1ccc(F)cc1)CC2 | 320.6
CC(C)(COC(=O)Nc1ccc(Cl)cc1)n1cccc1 | 10.0
O=C(NC1CCSC1=O)c1sc2ccccc2c1Cl (stereo not drawn) | 28.6
COc1ccc(NC(=O)c2cncc(NS(=O)(=O)c3ccc(Br)cc3)c2)c(OC)c1 | 11.5
C[C@@H]1CCCCO[C@@H](CN(C)C(=O)c2ccncc2)[C@H](C)CN([C@H](C)CO)C(=O)c2cc(NS(=O)(=O)c3cccs3)ccc2O1 | -19.7
CCN1c2cc(C)ccc2-n2cccc2C12CCN(C(=O)Nc1ccc(C)cc1)CC2 | -74.9*
CC(C)c1ccc(NC(=O)CN2C(=O)CCc3cc(S(=O)(=O)N4CCOCC4)ccc32)cc1 | -18.5
CCOc1ccc(C(=O)Nc2ccc(N3CCN(C(C)=O)CC3)cc2)cc1[N+](=O)[O-] | -13.5
CCOc1cc(CNC(=O)c2nc(N3CCOCC3)c3ccccc3n2)ccc1OC | -20.1
COc1ccc(S(=O)(=O)N(C)C[C@@H]2Oc3ccc(NC(=O)Nc4ccc(C(F)(F)F)cc4)cc3C(=O)N([C@H](C)CO)C[C@H]2C)cc1 | -75.2*
CCCC(C)c1c(-c2ccccc2)ncn1Cc1cnc(C)cn1 (stereo not drawn) | -35.8
CCCc1ncc(-c2ccncc2C)c(C2CCCN2C(=O)c2sc(NC)nc2C)n1 (stereo not drawn) | -12.6
Cc1ccc(NC(=O)CSc2nnc(-c3ccncc3)n2-c2ccccc2)cc1 | -59.2
CN(C)CCNC(=O)c1cc2n(n1)CCN(C(=O)CC1CNCCO1)C2 (stereo not drawn) | 7.2
Cc1nc(C2CC2)ncc1C(=O)NCc1nccn1Cc1ccccc1 | 1.6
CCOc1cccc(C2c3[nH]c4ccccc4c3CCN2C(=O)C2CCC2)c1 (stereo not drawn) | 482.8
COc1ccc(S(=O)(=O)NCc2nc(-c3ccccc3)oc2C)cc1 | 19.6
CC(C)n1c(SCC(=O)O)nc2ccccc21 | 28.9
Cc1occc1C(=O)N1CCC2(CC(Nc3cccc(C#N)n3)CO2)C1 (stereo not drawn) | -98.0*
SMILES | Tgondii IFNg
CCCN(C)C[C@H]1Oc2cc(/C=C/c3ccccc3)ccc2S(=O)(=O)N([C@H](C)CO)C[C@H]1C | -92.4*
C[C@@H]1COC(Nc2ccc3ncnc(Nc4ccc(OCc5nccs5)c(Cl)c4)c3c2)=N1 | -73.0*
CCc1nc2cc(NC(=O)COc3ccc4nsnc4c3)ccc2n1C | 19.2
CCCOCCN1CC(C(=O)O)CC1=O (stereo not drawn) | 98.9
COc1cc(NC(=O)Nc2ccnn2C)cc(OC)c1 | -8.5
CCN(CCNc1nc(-c2ccccc2Cl)nc2ccccc12)c1cccc(C)c1 | -58.8
CNC(=O)CN1C(=O)CCC12CCCN(C(=O)C1CCCO1)C2 (stereo not drawn) | -8.9
C=CCNC(=S)NCc1cccs1 | 2.5
Clc1ccc(-c2cc(-c3cccs3)c(-c3ccccc3)o2)cc1 | 140.8
O=S(=O)(c1ccccc1F)N1CCCn2nnc(CN3CCCCC3)c2C1 | 0.6
Cc1ccc(NC(=O)N2CCC3(C2)CN(c2ccsc2)C(=O)CN3C)cc1 (stereo not drawn) | 188.3
Nc1nc2c(c(=O)[nH]1)N(C=O)[C@@H](CNc1ccc(C(=O)N[C@@H](CCC(=O)O)C(=O)O)cc1)CN2 | -43.2
O=C(c1cccc(F)c1)N1CCN(S(=O)(=O)c2cc3c4c(c2)CCC(=O)N4CCC3)CC1 | -36.7
COc1cc(Nc2c(C#N)cnc3cc(OCCCN4CCN(C)CC4)c(OC)cc23)c(Cl)cc1Cl | -78.8*
CCCc1ccc(C(=O)N2Cc3c(CN4CCCCC4)nn(C)c3C2)cc1 | -79.4*
Cc1cc(Sc2ccccn2)nc(N)n1 | 37.4
C[C@H](CO)N1C[C@H](C)[C@@H](CN(C)C(=O)Nc2ccccc2F)Oc2cc(Br)ccc2S1(=O)=O | 46.3
N#CCSC1=Nc2ccccc2C2=NC(CC(=O)NC3CCCCC3)C(=O)N12 (stereo not drawn) | -2.3
Cc1cc(C)c(S(=O)(=O)N2CCC3(CC2)Nc2cc(F)ccc2-n2cccc23)c(C)c1 | 28.2
CNC(=O)c1cc(=O)n(CC(=O)Nc2cccc(OC)c2)c2ccccc12 | 12.3
CC1CCCN(C(=O)c2nc(-c3cccc(F)c3)n3c2CCCCC3)C1 (stereo not drawn) | 3.1
COc1cc(N2CCC(N(C)C)CC2)ccc1Nc1ncc(Cl)c(Nc2ccccc2P(C)(C)=O)n1 | -73.7*
O=C(Nc1cnn(-c2ncncc2N2CCSCC2)c1)NC1CCCCC1 | 18.5
O=C(Oc1cccc2cccnc12)c1ccccc1 | 8.7
COc1ccc(CCC(=O)N2CCC3(CC2)Nc2cc(F)ccc2-n2cccc23)cc1 | -75.1*
SMILES | Tgondii IFNg
Cc1ccc(CN(C)C(C)c2nc(C)sc2C)o1 (stereo not drawn) | -1.5
O=C(c1cccs1)N1C[C@H](Oc2cccnc2)[C@@H]2OCCC[C@@H]21 | -2.7
COc1ccc2c(c1)NC1(CCN(C(=O)Nc3ccc(C)cc3C)CC1)c1cccn1-2 | 169.6
O=C(Nc1ccc(OC(F)(F)F)cc1)OCc1ccc(C#Cc2ccccc2)s1 | -83.2*
CC(C)(C)CN1CC2(CCN(C(=O)Cc3ccc(Cl)cc3)C2)C1 | 3.4
CCOC(=O)c1nc(Nc2cc(Cl)c(OC)cc2OC)c2ccccc2n1 | -11.9
O=C(NCc1cc(Cl)c2c(c1)OCCCO2)c1cccc(Nc2ncccn2)c1 | -71.3*
O=C1NCC2(CCCN(C(=O)CCc3n[nH]c4c3CCCC4)C2)O1 (stereo not drawn) | 6.8
Cc1nnc([C@@H]2CCO[C@@H]3CCN(C(=O)c4ccccn4)C[C@H]32)o1 | 323.1
COc1ccc(-c2nc(NCCN3CCC(C)CC3)c3ccccc3n2)cc1 | -57.1
Cc1ccc2[nH]cc(CCNC(=O)c3cc(-c4ccccn4)nc4ccccc34)c2c1 | 60.7
CCOC(=O)c1[nH]c2cc(Cl)cc(Cl)c2c1CCC(=O)O | 1.1
CN1C(=O)CCC2C1CCN2C(=O)c1ccc2c(c1)OCO2 (stereo not drawn) | -4.2
C=CCn1c2c(ccc1=O)CCN(Cc1ccc(F)cc1)CC2 | -2.5
O=c1cc(-c2ccccc2)oc2c(O)c(O)ccc12 | -91.5*
CO[C@H]1CN(C)C(=O)c2cc(NC(=O)Nc3c(C)noc3C)ccc2OC[C@H](C)NC[C@H]1C | -1.3
CCCNC(=O)c1nc(Nc2ccc(C)cc2)c2ccccc2n1 | -54.7
C=C[C@H]1CN2CC[C@H]1C[C@@H]2[C@H](O)c1ccnc2ccc(OC)cc12 | -16.3
Cc1ccc(-c2noc(C3CCN(C(=O)C4CCCCC4)CC3)n2)o1 | 27.3
Cc1cc(F)ccc1NS(=O)(=O)c1cc2c3c(c1)CCN3C(=O)CC2 | -45.1
